Experimental findings from PubChem BioAssay (NCI) are described below.

Compounds without any hit were thinned out: in the full panel of roughly 83,000, 20% have a hit.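 Results are percent growth after 48 hours of single-concentration exposure. 100 means growth as in untreated cells, lower positive values show inhibition; negative values down to -100 show cell death.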 Values without a mark were called inactive. Active and inactive are the calls of the source. The calls were made as follows: active = growth percent below 10; inactive = the rest.

Experiment in all cases: NCI-60 one-dose screen, 48 h (100 = growth as untreated, 0 = no growth, -100 = all killed)
Assay [1] concerns SK-MEL-2 melanoma. The conditions noted are these: 10 µM unless noted.
For assay [2], the system named is EKVX NSCLC. The conditions noted are these: 10 µM unless noted.
Assay [3] deals with SN12C renal. The conditions noted are these: 10 µM unless noted.
For assay [4], the system named is UO-31 renal. The conditions noted are these: 10 µM unless noted.
Assay [5] has as its system ACHN renal. The conditions noted are these: 10 µM unless noted.
Assay [6] relates to CAKI-1 renal. The conditions noted are these: 10 µM.
Assay [7] relates to A498 renal. The conditions noted are these: 10 µM unless noted.
In assay [8] the test system is CCRF-CEM leukemia. The conditions noted are these: 10 µM unless noted.
Assay [9] relates to MOLT-4 leukemia. The conditions noted are these: 10 µM unless noted.
Assay [10] concerns SR leukemia. The conditions noted are these: 10 µM unless noted.
Assay [11] concerns RPMI-8226 leukemia. The conditions noted are these: 10 µM unless noted.
The test system of assay [12] is OVCAR-8 ovarian. The conditions noted are these: 10 µM unless noted.
The subject of assay [13] is OVCAR-5 ovarian. The conditions noted are these: 10 µM unless noted.
In assay [14] the test system is OVCAR-4 ovarian. The conditions noted are these: 10 µM unless noted.
Assay [15] relates to SK-OV-3 ovarian. The conditions noted are these: 10 µM unless noted.
In assay [16] the test system is IGROV1 ovarian. The conditions noted are these: 10 µM unless noted.
The test system of assay [17] is OVCAR-3 ovarian. The conditions noted are these: 10 µM unless noted.
Assay [18] concerns NCI/ADR-RES ovarian. The conditions noted are these: 10 µM unless noted.
The test system of assay [19] is HS 578T breast. The conditions noted are these: 10 µM unless noted.

Consider `Nc1ncnc2c1ccn2-c1cccc(NC(=O)c2cccc(C(F)(F)F)c2)c1`, for which the growth was 80.6% in assay [1]; 66.6% in assay [2]; 88.4% in [3]; 86.4% in assay [4]; 64.1% in assay [5]; 69.7% in assay [6]. The growth in assay [7] was 82.9%; in assay [8] it was 51.3%; in assay [9], 52.3%; in assay [10], 54.6%; in [11], 52.9%; in [12], 78%. Besides, the growth in assay [13] was 81.4%; in assay [14] it was 68.7%; in assay [15] it was 93.3%; in assay [16] it was 87.5%; in assay [17] it was 80%; in assay [18] it was 78.4%.

`CN(C)CCS(=O)(=O)Nc1cc(-c2ccc3ncnc(Nc4ccc(F)c(Cl)c4)c3c2)cnc1Cl`: the growth in [1] was -53.4% (active); in [2], -9.17% (active); in assay [3] it was 22.6%; in assay [4], -61.2% (active); in assay [5], 20.2%; in assay [6] it was -30.6% (active). Further, the growth in [7] is -78% (active); in assay [8], 0.907% (active); in [9] it was -36.7% (active); in [10] it was -29.1% (active); in [11], -39.9% (active); in [12] it was 13.7%. Moreover, the growth in assay [13] is -22.4% (active); in assay [14], 19.3%; in [15], -42.7% (active); in assay [16], -23.7% (active); in [17] it was -87% (active); in assay [19], -7.53% (active). The growth in assay [18] is 14.9%.

For `OC[C@@H](O)C(O[C@@H]1O[C@H](CO)[C@H](O)[C@H](O)[C@H]1O)[C@H](O)[C@@H](O)CO` (some centres not stated), the growth in assay [1] is 106%; in assay [2], 95.4%; in assay [3], 101%; in assay [4], 75.5%; in [5] it was 94.4%; in assay [6] it was 92.9%. The growth in assay [7] is 111%; in [8], 106%; in [9] it was 106%; in assay [10], 87.4%; in assay [11], 103%; in [12], 98.6%. The growth in assay [13] is 91.8%; in assay [14] it was 106%; in assay [15], 99.5%; in [16], 95.9%; in assay [17], 103%; in [19], 129%. The growth in assay [18] is 95.4%.

Consider `O=C(Nc1ccc(-n2cc(-c3ccncc3)c(-c3ccc(O)c(Cl)c3)n2)cc1)c1cc(Cl)cc(Cl)c1`, for which the growth in [1] is 7.85% (active); in assay [2], 56.5%; in assay [3] it was 35.8%; in assay [4], 16.4%; in assay [5] it was 16.2%; in [6] it was 45.8%. The growth in [7] was 95.4%; in assay [8] it was 16.9%; in assay [9] it was 11.1%; in [10], 14.8%; in [11], -19.5% (active); in assay [12], 30.3%. In addition, the growth in assay [13] was 71.4%; in assay [14] it was 78.1%; in assay [15], 70.2%; in assay [16], 43.2%; in [17] it was 27%; in assay [18] it was 28.7%.

Regarding `COc1cccc(-c2nc3sccn3c2-c2ccnc(NCCNC(=O)c3ccccc3)n2)c1`, the growth in assay [1] was 73.3%; in [2] it was 106%; in [3], 84.3%; in assay [4], 53.8%; in assay [5], 65.8%; in assay [6] it was 84.4%. Also, the growth in assay [7] was 66.3%; in [8], 52.5%; in assay [9], 53.4%; in assay [10], 79.8%; in assay [11], 41.6%; in assay [12], 62.5%. The growth is 99.1% in [13]; 109% in [14]; 88.5% in assay [15]; 69.2% in assay [16]; 89.1% in [17]; 70.5% in assay [18].

As for `O=S(=O)(Nc1cccc2cc(OS(=O)(=O)c3ccccc3)ccc12)c1ccccc1`, the growth in assay [1] was 66.9%; in [2], 64%; in assay [3], 70.1%; in assay [4] it was 59.7%; in assay [5], 85.1%; in assay [6] it was 71.4%. For the same molecule, the growth in [7] is 48.6%; in assay [8], 61.9%; in assay [9] it was 43.3%; in assay [10], 25.5%; in assay [11] it was 62.1%; in [12], 75.2%. In addition, the growth in assay [13] was 91%; in [14], 71.3%; in assay [15], 61.8%; in assay [16], 72.5%; in assay [17], 66.1%; in [19], 57.3%. The growth in [18] is 46.2%.

Turning to `O=S1(=O)N(CCNc2nccc(-c3c(-c4cccc(O)c4)nc4sccn34)n2)CCN1Cc1ccccc1`, the growth in assay [1] was 19.2%; in assay [2], 90.9%; in assay [3], 64.1%; in assay [4] it was 43.8%; in assay [5] it was 41.1%; in [6], 39.4%. For the same molecule, the growth in assay [7] was -20.9% (active); in assay [8] it was 31.9%; in [9], 63.1%; in assay [10], 55.4%; in assay [11], 47.4%; in assay [12] it was 48.3%. The growth in [13] is 113%; in [14], 110%; in assay [15] it was 52.9%; in [16], 51.9%; in [17] it was 64.9%; in [18], 74%.

As to `O=[N+]([O-])c1cccc(C2c3ccccc3Oc3ccccc32)c1`, the growth in [1] was 107%; in assay [2], 93.9%; in assay [3], 99.9%; in assay [4], 70.7%; in assay [5], 89.1%; in assay [6] it was 72.4%. Also, the growth in [7] is 94.1%; in assay [8], 88.6%; in assay [9], 79.6%; in [10] it was 77.4%; in assay [11], 82.2%; in assay [12], 89.4%. Moreover, the growth in assay [13] is 90.8%; in [14] it was 91%; in assay [15], 84.1%; in [16] it was 76.8%; in assay [17] it was 91.7%; in assay [18] it was 93.7%.
